Measured values published in PubChem BioAssay (EPA / NIEHS).
Where “and” joins values, the source holds several entries; their conditions need not be identical. Equal values may be shown once. More than one record can exist for a structure, and the calls need not agree. Calls of active or inactive are those of the source. Rule for the calls: active = hit-call score of the fitted dose curve at least 0.9, where 1 is the maximum; inactive = score below 0.9.

Key:
[1] = read-out: Urokinase-type plasminogen activator receptor (uPAR), PLAUR (gene 5329); experiment: BSK_4H_uPAR: BioMAP Diversity Plus: 4H Assay for Urokinase-type plasminogen activator receptor (uPAR) Biomarker Activity (AID 2283030); settings: primary human endothelial cells (HUVEC); actives raise or lower the signal
Summary of the method: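 Primary human umbilical vein endothelial cells were exposed to chemical for 24 h before cell-surface uPAR was quantified by ELISA. Activity was fitted bidirectionally against the DMSO negative control baseline.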

[2] = read-out: Vascular endothelial growth factor receptor 2 (Homo sapiens) (UniProt P35968); experiment: BSK_4H_VEGFRII: BioMAP Diversity Plus: 4H Assay for Vascular endothelial growth factor receptor 2 (VEGFR2) Biomarker Activity (AID 2283031); settings: primary human endothelial cells (HUVEC); actives raise or lower the signal;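 for AC50: cell-surface VEGFR2 protein level quantified by ELISA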
Summary of the method: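 Primary human umbilical vein endothelial cells in the BioMAP 4H system were dosed with test chemical, and 24 h later VEGFRII was measured by ELISA. Activity was fitted bidirectionally against DMSO as negative control and baseline.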

[3] = read-out: Human Leukocyte Antigen - DR isotype (HLADR), HLA-DRA (gene 3122); experiment: BSK_BE3C_HLADR: BioMAP Diversity Plus: BE3C Assay for Human Leukocyte Antigen - DR isotype (HLADR) Biomarker Activity (AID 2283032); settings: primary human bronchial epithelial cells; actives raise or lower the signal
Summary of the method: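 Human primary bronchial epithelial cells in the BE3C system were exposed to chemicals for 24 h, after which HLA-DR levels were quantified by ELISA. Activity was fitted bidirectionally, gain or loss of signal, against DMSO as negative control and baseline.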

[4] = read-out: Vascular cell adhesion molecule 1 (VCAM1), VCAM1 (gene 7412); experiment: BSK_4H_VCAM1: BioMAP Diversity Plus: 4H Assay for Vascular cell adhesion molecule 1 (VCAM1) Biomarker Activity (AID 2283033); settings: primary human endothelial cells (HUVEC); actives raise or lower the signal
Summary of the method: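 Primary human umbilical vein endothelial cells were exposed to chemicals for 24 h, after which VCAM-1 was quantified by ELISA. Responses were fitted bidirectionally against DMSO as negative control and activity baseline.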

[5] = read-out: Interferon-gamma inducible Protein 10 (IP10), CXCL10 (gene 3627); experiment: BSK_BE3C_IP10: BioMAP Diversity Plus: BE3C Assay for Interferon-gamma inducible Protein 10 (IP10) Biomarker Activity (AID 2283034); settings: primary human bronchial epithelial cells; actives raise or lower the signal
Summary of the method: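 Human primary bronchial epithelial cells were exposed to chemicals for 24 hours, after which IP-10 levels were measured by ELISA. Data were fitted bidirectionally against DMSO, which served as the negative control and activity baseline.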

[6] = read-out: Plasminogen activator inhibitor-1 (PAI1), SERPINE1 (gene 5054); experiment: BSK_BE3C_PAI1: BioMAP Diversity Plus: BE3C Assay for Plasminogen activator inhibitor-1 (PAI1) Biomarker Activity (AID 2283037); settings: primary human bronchial epithelial cells; actives raise or lower the signal
Summary of the method: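 Human primary bronchial epithelial cells were exposed to chemical for 24 h, then PAI-1 was quantified by ELISA. Activity was fitted bidirectionally relative to the DMSO negative control baseline.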

[7] = read-out: urokinase plasminogen activator (uPA), PLAU (gene 5328); experiment: BSK_BE3C_uPA: BioMAP Diversity Plus: BE3C Assay for urokinase plasminogen activator (uPA) Biomarker Activity (AID 2283038); settings: primary human bronchial epithelial cells; actives raise or lower the signal;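 note: uPA protein level quantified by ELISA in cell cultures; uPA read one day after compound addition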
Summary of the method: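 Human primary bronchial epithelial cells were exposed to chemical for 24 h, then uPA levels were measured by ELISA. Responses were fitted bidirectionally against DMSO as negative control and baseline. Parallel SRB staining of total protein gauged overt cytotoxicity.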

[8] = read-out: Urokinase-type plasminogen activator receptor (uPAR), PLAUR (gene 5329); experiment: BSK_BE3C_uPAR: BioMAP Diversity Plus: BE3C Assay for Urokinase-type plasminogen activator receptor (uPAR) Biomarker Activity (AID 2283039); settings: primary human bronchial epithelial cells; actives raise or lower the signal
Summary of the method: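 Primary human bronchial epithelial cells were dosed with chemical and harvested 24 h later; uPAR was quantified by ELISA. Activity was fitted bidirectionally against DMSO as negative control and baseline.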

[9] = read-out: Interleukin-6 (IL6), IL6 (gene 3569); experiment: BSK_CASM3C_IL6: BioMAP Diversity Plus: CASM3C Assay for Interleukin-6 (IL6) Biomarker Activity for (AID 2283040); settings: primary human coronary artery smooth muscle cells; actives raise or lower the signal
[10] = read-out: Tissue plasminogen activator (tPA), PLAT (gene 5327); experiment: BSK_BE3C_tPA: BioMAP Diversity Plus: BE3C Assay for Tissue plasminogen activator (tPA) Biomarker Activity (AID 2283041); settings: primary human bronchial epithelial cells; actives raise or lower the signal
Summary of the method: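 Human primary bronchial epithelial cells were dosed with chemical and tPA biomarker levels measured by ELISA 24 hours later. Activity was fitted bidirectionally against DMSO as negative control and baseline.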

[11] = read-out: Interleukin-8 (IL8), CXCL8 (gene 3576); experiment: BSK_CASM3C_IL8: BioMAP Diversity Plus: CASM3C Assay for Interleukin-8 (IL8) Biomarker Activity (AID 2283042); settings: primary human coronary artery smooth muscle cells; actives raise or lower the signal;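 note: IL-8 protein level quantified by ELISA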
[12] = read-out: Human Leukocyte Antigen - DR isotype (HLADR), HLA-DRA (gene 3122); experiment: BSK_CASM3C_HLADR: BioMAP Diversity Plus: CASM3C Assay for Human Leukocyte Antigen - DR isotype (HLADR) Biomarker Activity (AID 2283043); settings: primary human coronary artery smooth muscle cells; actives raise or lower the signal;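 note: cell-surface HLA-DR protein level quantified by ELISA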
[13] = read-out: Macrophage colony-stimulating factor (MCSF), CSF1 (gene 1435); experiment: BSK_CASM3C_MCSF: BioMAP Diversity Plus: CASM3C Assay for Macrophage colony-stimulating factor (MCSF) Biomarker Activity (AID 2283044); settings: primary human coronary artery smooth muscle cells; actives raise or lower the signal;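 note: M-CSF protein amount quantified by ELISA after 24 h exposure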
[14] = read-out: Low-density lipoprotein receptor (LDLR), LDLR (gene 3949); experiment: BSK_CASM3C_LDLR: BioMAP Diversity Plus: CASM3C Assay for Low-density lipoprotein receptor (LDLR) Biomarker Activity (AID 2283045); settings: primary human coronary artery smooth muscle cells; actives raise or lower the signal;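 note: LDLR protein level on the cell surface quantified by ELISA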
[15] = read-out: Monocyte Chemoattractant Protein-1 (MCP1), CCL2 (gene 6347); experiment: BSK_CASM3C_MCP1: BioMAP Diversity Plus: CASM3C Assay for Monocyte Chemoattractant Protein-1 (MCP1) Biomarker Activity (AID 2283046); settings: primary human coronary artery smooth muscle cells; actives raise or lower the signal;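 note: MCP-1 level quantified by ELISA 24 h after dosing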
[16] = BSK_CASM3C_Proliferation: Cell Proliferation Assessment in the BioMAP Diversity Plus: CASM3C Assay (AID 2283047); settings: primary human coronary artery smooth muscle cells;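 note: sulforhodamine B total protein stain as relative cell number at 560 nm; sub-confluent cells exposed 48 h before staining; fitted both ways against DMSO so gain or loss of cell number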
[17] = read-out: Monokine induced gamma interferon (MIG), CXCL9 (gene 4283); experiment: BSK_CASM3C_MIG: BioMAP Diversity Plus: CASM3C Assay for Monokine induced gamma interferon (MIG) Biomarker Activity (AID 2283048); settings: primary human coronary artery smooth muscle cells; actives raise or lower the signal
[18] = read-out: serum amyloid A (SAA), SAA1 (gene 6288); experiment: BSK_CASM3C_SAA: BioMAP Diversity Plus: CASM3C Assay for serum amyloid A (SAA) Biomarker Activity (AID 2283049); settings: primary human coronary artery smooth muscle cells; actives raise or lower the signal;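 note: SAA protein level quantified by ELISA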
[19] = read-out: Monokine induced gamma interferon (MIG), CXCL9 (gene 4283); experiment: BSK_BE3C_MIG: BioMAP Diversity Plus: BE3C Assay for Monokine induced gamma interferon (MIG) Biomarker Activity (AID 2283035); settings: primary human bronchial epithelial cells; actives raise or lower the signal;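 note: MIG protein measured by ELISA in BE3C cultures after 24 h of dosing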
Summary of the method: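 ELISA read-out of MIG in human lung bronchial epithelial primary cultures, 24 h post-dosing. Bidirectional curve fit vs DMSO baseline.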

[20] = read-out: Transforming growth factor beta 1 (TGFb1), TGFB1 (gene 7040); experiment: BSK_BE3C_TGFb1: BioMAP Diversity Plus: BE3C Assay for Transforming growth factor beta 1 (TGFb1) Biomarker Activity (AID 2283036); settings: primary human bronchial epithelial cells; actives raise or lower the signal
Summary of the method: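 Human primary bronchial epithelial cells (BE3C system) were dosed with chemical and TGF-b1 levels measured by ELISA at 24 h. Activity was fitted bidirectionally relative to DMSO negative control as baseline.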

Measured: AC50

FC(F)(I)C(F)(F)C(F)(F)C(F)(F)I
inactive: [1] | [2] | [6] | [7] | [8] | [10] | [11] | [12] | [14]
active: [1] 50.3 µM and 57.1 µM | [2] 18.7 µM and 45.2 µM | [3] 49.2 µM and 46.2 µM and 46.8 µM | [4] 22.9 µM and 53.8 µM and 54.1 µM | [5] 58.2 µM and 46.9 µM and 54.8 µM | [6] 50.8 µM | [8] 51.1 µM and 47.9 µM | [9] 45.6 µM and 44.9 µM and 30 µM | [10] 46.5 µM and 43.2 µM | [11] 47.5 µM and 48.2 µM | [12] 50.5 µM | [13] 47.5 µM and 50.2 µM and 46.8 µM | [14] 23.6 µM and 43.5 µM | [15] 44.4 µM and 46 µM and 46.1 µM | [16] 43.4 µM and 49.7 µM and 43.9 µM | [17] 44.3 µM and 48.1 µM and 46.8 µM | [18] 47.5 µM and 45 µM and 47.6 µM

Oc1ccc(Nc2ccccc2)cc1
active: [1] 3.14 µM | [4] 20 µM | [5] 3.97 µM | [20] 5.46 µM | [6] 7.39 µM | [12] 2.54 µM | [14] 2.43 µM | [16] 30.1 µM
inactive: [2] | [3] | [19] | [7] | [8] | [9] | [10] | [11] | [13] | [15] | [17] | [18]

O=P(O)(O)OCCC(F)(F)C(F)(F)C(F)(F)C(F)(F)C(F)(F)C(F)(F)F
inactive: [1] | [2] | [3] | [4] | [5] | [19] | [6] | [7] | [8] | [9] | [10] | [11] | [12] | [13] | [14] | [15] | [16] | [17] | [18]
active: [4] 6.01 µM | [10] 3.64 µM | [15] 258 nM | [18] 457 nM

O=C(O)C(F)(F)C(F)(F)OC(F)(F)F
active: [2] 2.45 µM
inactive: [1] | [2] | [3] | [4] | [5] | [19] | [6] | [7] | [8] | [9] | [10] | [11] | [12] | [13] | [14] | [15] | [16] | [17] | [18]

CCCCCCC(C)OC(=O)CCCCC(=O)OC(C)CCCCCC (centres undefined)
inactive: [1] | [2] | [3] | [4] | [5] | [19] | [20] | [6] | [7] | [8] | [9] | [10] | [11] | [12] | [13] | [14] | [15] | [16] | [17] | [18]
